Assay results from PubChem BioAssay (NCI).
This is part of a sample that, as a whole, favours compounds with a hit. Of some 83,000 tested, about 20% had one in any assay.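 Single-concentration screen, 48 h exposure, 96-well plates. Endpoint: percent growth. Below 10 = active.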 A number with no mark means an inactive call. Active and inactive are the calls of the source.

Tests used:
Test in all cases: NCI-60 one-dose screen, 48 h (100 = growth as untreated, 0 = no growth, -100 = all killed)
Details in all cases: 10 µM unless noted
[1] = system: NCI-H23 lung
[2] = system: NCI-H226 lung
[3] = system: NCI-H322M lung
[4] = system: HOP-62 NSCLC
[5] = system: NCI-H460 lung
[6] = system: HOP-92 NSCLC
[7] = system: NCI-H522 lung
[8] = system: A549/ATCC NSCLC
[9] = system: 786-0 renal
[10] = system: COLO 205 colon

Structure (SMILES)	growth [1]	growth [2]	growth [3]	growth [4]	growth [5]	growth [6]	growth [7]	growth [8]	growth [9]	growth [10]
COc1ccc2nc3cc(Cl)ccc3c(N3CCN(c4nccc(Nc5ccccc5)n4)CC3)c2c1	69.8%	95.4%	88.3%	79.2%	67.4%	67%	7.15% (active)	65.1%	59.1%	89.8%
CC(C)C1=C[C@@]23CC[C@@H]4[C@](C)(CCC[C@@]4(C)C(=O)OCC#CCN4CCCC4)[C@H]2C[C@@H]1[C@H]1C(=O)OC(=O)[C@H]13	94.9%	96.1%	88.5%	91.9%	103%	94.1%	78.7%	98.4%	103%	111%
CCOC(=O)Cc1cnn(C)c1NC(=O)c1ccc(Cl)cc1NC(C)=O	104%	98.6%	79.1%	96.4%	119%	91.4%	95.4%	103%	98.4%	110%
C/C(=C(/c1ccc(O)cc1)c1ccc(Cl)cc1)c1ccccc1	-62.5% (active)	-80.4% (active)	-95% (active)	-90.8% (active)	-91.2% (active)	-96% (active)	-78% (active)	-85.8% (active)	-89.3% (active)	-82.8% (active)
Nc1nc2ccc(-c3nc4ccc5[nH]ncc5c4c4c3CCC4)cc2s1	24.2%	22.7%	25.8%	3.53% (active)	2.53% (active)	-4.3% (active)	-29.4% (active)	32.2%	25.6%	-2.69% (active)
Cc1ccc(/C=C2\Oc3cc(OCC(=O)c4ccc(Cl)cc4)ccc3C2=O)cc1	90.1%	109%	103%	104%	120%	88.2%	103%	90.1%	107%	111%
C/C(=C(/c1ccc(O)cc1)c1ccc(OCCN(C)C)cc1)c1ccccc1	81.9%	89.4%	77%	79.8%	93.7%	54.9%	71.8%	72.4%	89.5%	63.8%
CC(C)Oc1nc2c(c(=O)n(C)c(=O)n2C)n1C	96%	97.1%	94.4%	92.5%	105%	102%	80.9%	84.7%	104%	102%
COc1cc2nc3cc([N+](=O)[O-])ccc3c(NCCCNCC(C)(C)O)c2cc1OC	-47.4% (active)	-37.6% (active)	-24.8% (active)	-53.3% (active)	-48.5% (active)	-53.9% (active)	-56.7% (active)	-30.9% (active)	-61.6% (active)	-81.2% (active)
NS(=O)(=O)N(c1cc(C(F)(F)F)cc(C(F)(F)F)c1)C1CCN(Cc2ccc(F)cc2)CC1	55.5%	69.3%	81.7%	77.3%	58.4%	34.9%	43.2%	66.5%	55.5%	-62.7% (active)
CCOC(=S)SCc1ccc(Cl)cc1	111%	101%	102%	101%	110%	49.3%	87.2%	80.4%	98%	145%
Cc1ccc2cnc(N)c(C#Cc3cncc(C(=O)Nc4ccc(CN5CCN(C)CC5)c(C(F)(F)F)c4)c3)c2c1	-63.8% (active)	-75.8% (active)	-97.2% (active)	-85.2% (active)	-78.8% (active)	-80.9% (active)	-71% (active)	-79.4% (active)	-79.6% (active)	-70.3% (active)
N=c1c2ccccc2nc2n1CCCCC2	102%	102%	112%	105%	113%	133%	116%	101%	119%	104%
COC1=CC(=O)C(OC)=C(OC)C1=O	90.5%	86.7%	94.2%	92.6%	96.6%	109%	100%	114%	93.4%	114%
c1ccc2c(Nc3cccc4ccccc34)cccc2c1	73.4%	72.3%	103%	56.3%	42.9%	28.1%	46.4%	48.1%	81.2%	58.3%
COCCCN=C(N)c1ccc(NC(=O)c2ccc(C(=O)Nc3ccc(C(N)=NCCCOC)cc3)cc2)cc1	82.1%	90.7%	90.5%	81.6%	102%	134%	97.5%	106%	87.7%	105%
CCN(C(=O)CN1CCN(c2cc3c(cc2F)c(=O)c(C(=O)O)cn3CC)CC1)c1nc(-c2ccccc2)cs1	9.94% (active)	18.2%	17.7%	15.5%	5.71% (active)	-31.8% (active)	-15.4% (active)	4.66% (active)	14.3%	-51.9% (active)
Oc1ccc2c(=S)cc(-c3ccc(Br)cc3)oc2c1O	-13.7% (active)	90.5%	10.5%	28.7%	3.24% (active)	-18.9% (active)	-27% (active)	3.47% (active)	28.1%	103%
CN1C2CCC1/C(=C\c1ccc(Cl)cc1)C1=C2[C@@H](c2ccc(Cl)cc2)C(C#N)=C(N)O1 (stereo not given in full)	83.5%	88.2%	89.9%	88.9%	91.6%	70.4%	78.3%	83.1%	93.2%	87.5%
CCOC(=O)c1cnc2ccc(Br)cc2c1Nc1cccc(S(=O)(=O)NC)c1	84.7%	90.8%	98.3%	92.3%	102%	102%	83.6%	104%	103%	128%
COc1cc2c(c(OC)c1OC)-c1ccc(N=NC(N)=S)c(=O)cc1[C@@H](NC(C)=O)CC2	1.29% (active)	41.8%	36.5%	7.96% (active)	3.1% (active)	69.6%	-59.8% (active)	15%	9.81% (active)	-73.6% (active)
CC1CN(Cc2ccco2)C(=S)N(c2ccccc2)C1=O (stereo not given)	108%	97.3%	99.4%	88.1%	98.5%	92.7%	92.9%	110%	103%	128%
Cc1ccc(SCN2CCN(c3cccc(Cl)c3)CC2)cc1	94.4%	80.9%	88.7%	114%	98.4%	89.7%	96%	106%	94.8%	115%
C=C1C(=O)O[C@H]2[C@H]1CC/C(Cn1cc(Cn3ccc4ccccc43)nn1)=C\CC[C@@]1(C)O[C@@H]21	45.6%	76.8%	79.7%	77.5%	86.5%	-36.3% (active)	-60.6% (active)	62%	-19.5% (active)	-71.4% (active)
O=C1Nc2ccccc2/C1=C/C(=N/c1nnc(-c2ccccc2)s1)c1ccccc1	45.7%	86.5%	95.7%	57%	88.2%	45.4%	-59.3% (active)	80.2%	-19.3% (active)	2.53% (active)
CC1(C)CC(=O)C(c2c(-c3ccccc3)[nH]c3[nH]c(=S)[nH]c(=O)c23)=C(O)C1	110%	108%	102%	112%	117%	84.7%	107%	89.8%	104%	119%
N=S(=O)(NC(=O)c1ccc(Cl)cc1Cl)c1ccc(Br)s1 (stereo not given)	102%	94.5%	118%	91%	85.8%	86.9%	103%	80.7%	89.9%	107%
